# Tested on: RET
# 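Note: kd values determined as follow-up on hits from a single-replicate KINOMEscan panel screen.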
row,SMILES,Kd
1,O=c1cc(N2CCOCC2)nc2n(Cc3cccc(Cl)c3)ccn12 [GSK2296823],> 10 µM
2,Nc1n[nH]c2nnc(-c3ccccc3)cc12 [SB-517389],> 10 µM
3,Cl.O=S(=O)(c1cccc(F)c1)c1ccc(Nc2ncnc3cc(Br)sc23)cc1Cl [GSK306886],> 10 µM
4,COc1cc2c(Nc3cccc(NC(=O)c4ccccc4)c3)ncnc2cc1OCCCN1CCOCC1 [GSK223810],0.11 µM

# Tested on: RIPK2
row,SMILES,Kd
1,Oc1ccc2ncnc(Nc3ccc(OCc4ccccc4)cc3)c2c1 [GI262866],8.1 nM
2,CCc1nc(-c2cccc(N(C)S(=O)(=O)c3ccccc3)c2)c(-c2ccnc(Nc3ccc(N4CCN(C(C)=O)CC4)nc3)n2)s1 [GSK1645895],130 nM
3,O=C(Nc1ccccc1)Nc1ccc(Oc2ccc3nccn3n2)cc1,> 10000 nM
4,COc1cc2ncnc(Nc3ccc(OCc4ccccc4Br)c(Cl)c3)c2cc1OC.Cl [GI261590],410 nM

# — publication PMC5540273 (PLoS ONE, 2017)
